Structures are written as SMILES. Values joined by “and” are separate entries in the source; they are usually repeats but may differ in a detail not shown here. Equal values may be shown once. More than one record can exist for a structure, and the calls need not agree. Active and inactive are the calls of the source. Rule for the calls: active = hit-call score of the fitted dose curve at least 0.9, where 1 is the maximum; inactive = score below 0.9.

E-selectin (Homo sapiens), sequence (P16581 whole entry, looked up): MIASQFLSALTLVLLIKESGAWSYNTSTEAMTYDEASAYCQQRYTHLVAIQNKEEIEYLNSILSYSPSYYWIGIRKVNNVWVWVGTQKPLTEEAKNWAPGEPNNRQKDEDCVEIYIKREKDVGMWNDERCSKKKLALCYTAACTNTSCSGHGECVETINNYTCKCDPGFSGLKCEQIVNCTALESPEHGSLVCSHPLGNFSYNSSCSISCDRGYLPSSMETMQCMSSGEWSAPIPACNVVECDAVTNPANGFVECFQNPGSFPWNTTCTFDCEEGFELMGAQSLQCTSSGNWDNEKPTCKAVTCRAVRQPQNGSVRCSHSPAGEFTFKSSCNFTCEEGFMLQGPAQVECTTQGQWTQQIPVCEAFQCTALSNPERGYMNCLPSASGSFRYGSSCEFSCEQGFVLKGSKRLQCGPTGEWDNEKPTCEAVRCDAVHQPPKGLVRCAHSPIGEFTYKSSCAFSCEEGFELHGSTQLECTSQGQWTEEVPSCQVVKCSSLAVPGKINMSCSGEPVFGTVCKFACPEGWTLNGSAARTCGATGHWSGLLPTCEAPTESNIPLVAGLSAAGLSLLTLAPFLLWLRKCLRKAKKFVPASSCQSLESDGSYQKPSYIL

Read-out in this experiment: E-selectin (Homo sapiens) (UniProt P16581)
Kind of experiment: BSK_LPS_Eselectin: BioMAP Diversity Plus: LPS Assay for Eselectin Biomarker Activity (AID 2283077). To be noted: primary human HUVEC with PBMC; actives raise or lower the signal. On the procedure: BSK_LPS is a cell-based, multiplexed-readout assay that uses umbilical vein endothelium and peripheral blood mononuclear cells, a human vascular primary cell co-culture, with measurements taken at 24 hours after chemical dosing in a 96-well plate.BSK_LPS_Eselectin is an assay component measured in the BSK_LPS assay. It measures E-selectin antibody related to regulation of gene expression using ELISA technology.Data from the assay component BSK_LPS_Eselectin was analyzed into 1 assay endpoint. This assay endpoint, BSK_LPS_Eselectin, was analyzed with bidirectional fitting relative to DMSO as the negative control and baseline of activity. Using a type of binding reporter, gain or loss-of-signal activity can be used to understand changes in the signaling as they relate to the gene SELE. Furthermore, this assay endpoint can be referred to as a primary readout, because this assay has produced multiple assay endpoints where this one serves a signaling function. To generalize the intended target to other relatable targets, this assay endpoint is annotated to the cell adhesion molecules intended target family, where the subfamily is selectins.
The levels of cell surface (or secreted, indicated by the prefix "s") biomarker endpoints were measured by ELISA. Overt cytotoxicity to cells in confluent adherent cultures (all systems other than the BT system) was assessed by measuring total protein levels using sulforhodamine B (SRB) staining in parallel cultures at the time of biomarker measurements, indicated as SRB endpoints. For proliferation assays for adherent cell types, individual cell types are cultured at sub-confluence and relative cell numbers quantified by SRB staining at time points optimized for each system (48 h: 3C and CASM3C systems; 72 h: BT and HDF3CGF systems; 96 h: SAg system). SRB was performed by staining cells with 0.1% SRB after fixation with 10% TCA and reading wells at 560 nm.Viability and proliferation of PBMC (T cells) was quantified by Alamar Blue reduction for the SAg and BT systems. For PBMC viability (referred to as PBMC Cytotoxicity within the assay endpoint names), cells were plated (75,000/well in a 96-well plate) and then chemical samples added for 1 h before addition of activators, SEB and TSST-1 (20 ng/mL final concentration each). Cells were incubated for 90 h. Then, Alamar Blue (20 uL/well) (Invitrogen, Cat DAL1100) was added for 6 h, and the plates were read with a fluorescence microplate reader at 546/580 nm (excitation/emission). For PBMC proliferation, cells were plated and activated as above but incubated for only 16 h prior to addition of Alamar Blue. Plates were read after 6 h.
`COc1ccc([N+](=O)[O-])cc1N`: the result was inactive.

Regarding `O=C(OCCOCCOC(=O)c1ccccc1)c1ccccc1`, the outcome was inactive.

In the case of `CCCCCCCCCCCCc1ccccc1S(=O)(=O)O`, the outcome was inactive.

Take `CC(C)(C)c1ccc(O)c(C(C)(C)C)c1`: the AC50 was 13.3 µM (active).

As to `CCCCCCCCCCCCCC[N+](C)(C)C`, the AC50 was 10 µM (active).

`OCCC(F)(F)C(F)(F)C(F)(F)C(F)(F)C(F)(F)C(F)(F)C(F)(F)C(F)(F)F`: the AC50 was 40 µM (active) and 30 µM (active); the result was inactive.

Turning to `O=C(O)Cc1cc(I)c(Oc2cc(I)c(O)c(I)c2)c(I)c1`, the result was inactive.

Take `CC(O)CO` (stereo not given): the outcome was inactive.

For the molecule `CCCOC(=O)c1ccc(O)cc1`, the result was inactive.

With `CCCCCCCCC(=O)O`, the outcome was inactive.

For the molecule `CCCCCCCC(=O)O`, the result was inactive.

On to `CC[C@H](c1ccc(O)cc1)[C@@H](CC)c1ccc(O)cc1`, for which the AC50 was 33.8 µM (active).

`c1ccc2c(c1)Cc1ccccc1-2`: the result was inactive.

With `CC1=C(/C=C/C(C)=C/C=C/C(C)=C/C(=O)O)C(C)(C)CCC1`, the AC50 was 6.18 µM (active).

As to `O=C(O)c1ccccc1C(c1ccc(O)cc1)c1ccc(O)cc1`, the outcome was inactive.

Turning to `CC(C)(C)CC(C)(C)c1ccc(O)c(-n2nc3ccccc3n2)c1`, the result was inactive.

On to `c1ccc2c(c1)ccc1ccccc12`, for which the result was inactive.

For `OC1CCCCC1`, the result was inactive.

For the molecule `CCCOc1sc(C(=O)N2CCC(c3cc(CN)ccc3F)CC2)c(C)c1Br`, the AC50 is 11.1 µM (active).

On to `Oc1cccc(O)c1`, for which the outcome was inactive.

In the case of `CN(C)C=O`, the result was inactive.

As to `CCCCC(CC)COC(=O)CCCCC(=O)OCC(CC)CCCC` (stereo not given), the outcome was inactive.

With `NCC(F)(F)C(F)(F)C(F)(F)C(F)(F)C(F)(F)C(F)(F)C(F)(F)F`, the result was inactive.

As to `NC(=O)N(O)[C@@H]1C=C[C@H](Oc2cccc(Oc3ccc(F)cc3)c2)C1`, the outcome was inactive.

On to `CCCCOCCO`, for which the result was inactive.

Consider `CC(C)(C)c1cccc(C(C)(C)C)c1O`, for which the outcome was inactive.

On to `C=C(C)C(=O)OCCC(F)(F)C(F)(F)C(F)(F)C(F)(F)C(F)(F)C(F)(F)F`, for which the outcome was inactive.

For the molecule `COCC(C)OCC(C)O` (stereo not given), the result was inactive.

With `OC1CCC(C2CCCCC2)CC1` (stereo not given), the outcome was inactive.

Turning to `CCCCCCCCCCCCCCCS(=O)(=O)Oc1ccccc1`, the result was inactive.

In the case of `CN1CCC[C@H]1c1cccnc1`, the result was inactive.

Regarding `CCCCCCCCCCCCN1CCCC1=O`, the AC50 is 33.8 µM (active).

As for `CCOC(=O)CC(O)(CC(=O)OCC)C(=O)OCC`, the outcome was inactive.

On to `O=[N+]([O-])c1ccc(O)cc1`, for which the outcome was inactive.

In the case of `CCc1ccc(CCOc2ccc(CC3SC(=O)NC3=O)cc2)nc1` (stereo not given), the result was inactive.

As for `N#C[C@@H]1CC(F)(F)CN1C(=O)CNC1CC2CCC(C1)N2c1ncccn1` (stereo not given in full), the result was inactive.

Turning to `CCc1nn(C2CCCCC2)c2cc(C3(C#N)CCC(C(=O)O)CC3)ccc12` (stereo not given), the AC50 is 16.1 µM (active).

In the case of `C#C[C@]1(O)CC[C@H]2[C@@H]3CCC4=CC(=O)CC[C@@H]4[C@H]3CC[C@@]21C`, the AC50 is 6.29 µM (active).

Consider `CCCCC(CC)COC(=O)CCCCC(=O)OCc1ccccc1` (stereo not given), for which the outcome was inactive.
